# According to PubChem BioAssay AID485317 (Broad Institute, 2010):
# Out of some 290,000 compounds screened, about 11,000 (3.8%) were called active. The sample as a whole holds a higher share of actives than the screen did. A number with no mark means an inactive call.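 The calls were made as follows: active = mean replicate inhibition above about 79%, with every replicate also reaching it (limit read from the data); inconclusive = only one of the two criteria met; inactive = mean below limit and not every replicate reaching it.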
# Molecular target: FAD-linked sulfhydryl oxidase ALR (Homo sapiens) (UniProt P55789)
# Sequence (P55789 whole entry, looked up): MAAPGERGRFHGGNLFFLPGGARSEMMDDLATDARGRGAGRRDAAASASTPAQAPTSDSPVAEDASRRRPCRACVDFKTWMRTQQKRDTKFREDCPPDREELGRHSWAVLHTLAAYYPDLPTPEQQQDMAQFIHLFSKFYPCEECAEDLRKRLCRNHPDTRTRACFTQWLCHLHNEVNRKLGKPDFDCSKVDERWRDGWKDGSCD
# Experiment: ALR-catalysed DTT oxidation blockers – biochemical, H2O2 detection, HRP-luminol luminescence, single point, primary screen (AID 485317)
# Settings: purified ALR, active compounds read high, concentration not given here
row,SMILES,inhibition
1,CCc1ccc(Nc2n[n+](-c3ccccc3)c(-c3cccc(Cl)c3Cl)s2)cc1,-4.3%
2,CCOC(=O)c1c(-c2ccccc2)oc2cc(Br)c(O)cc12,13.2%
3,C/C(=N\Nc1ncc(Cl)cc1Cl)c1cccs1,0.466%
4,Cc1ccc(NC(=O)c2cnc(SCC(=O)NCC3CCCO3)n(C)c2=O)cc1 (stereo not given),-10.7%
5,CC1CC(=O)Nc2ccccc2N1C(=O)COc1ccc2cc(Br)ccc2c1 (stereo not given),12.2%
6,Cc1ccc(NC2CCCN(C(=O)CCc3cn[nH]c3)C2)cc1C (stereo not given),98.7% (active)
7,COc1cccc(NC(=O)CN2CCN(CC(=O)Nc3ccccc3Cl)CC2)c1,-2.36%
8,CCCCn1c(N)c(N(CCOC)C(=O)c2cccc(S(=O)(=O)N3CCCCC3)c2)c(=O)[nH]c1=O,-6.18%
9,CC(C)(C)Cc1nnc(NC(=O)c2cc(-c3ccccc3)nc3ccccc23)s1,3.63%
10,COc1cc(/C=N/NC(=O)c2ccoc2C)ccc1OCCN1CCCCC1,-5.33%
11,O=S(=O)(ON(c1ccccc1)S(=O)(=O)c1ccccc1)c1ccccc1,-14.1%
12,CCc1ccc(/C=C2\SC(N3CCOCC3)=NC2=O)cc1,-8.77%
13,O=C(O)c1ccc(Cn2c(=S)[nH]c3cc(Cl)ccc3c2=O)cc1,94.9% (active)
14,CN1CCN(C2Cc3ccc(Cl)cc3Sc3ccc(F)cc32)CC1 (stereo not given),4.93%
15,CN(C(=O)CSc1cccc[n+]1[O-])C1CCCCC1,-8.28%
16,O=C1c2ccccc2NC(c2ccc(-c3cccc(Cl)c3)o2)N1O (stereo not given),95.9% (active)
17,Cc1ccc(Nc2ccc(C(N)=O)cc2[N+](=O)[O-])cc1,-3.97%
18,CCNC(=O)c1cccc(NC(=O)C2CC(=O)N(CCc3ccccc3)C2)c1 (stereo not given),-0.0795%
19,COc1ccc(/C=C/C(=O)Nc2cccnc2)cc1OC,-0.926%
20,CC(C)/C=N/NC(=O)c1cc(Br)ccc1O,44.3%
21,O=C(CN1C(=O)NC2(CCOc3ccccc32)C1=O)NCc1ccc(F)cc1 (stereo not given),-3.27%
22,CC(C)c1ccc(/C=C/C(=O)NNC(=O)c2cccnc2)cc1,3.18%
23,CCOC(=O)c1c(C)[nH]c(C(=O)OCC(=O)N2CCCC2=O)c1C,1.73%

row,SMILES,inhibition
1,CCOc1ccc(/C=N/NC(=O)CSc2ccccn2)cc1O,98.9% (active)
2,NC(=O)c1c(Nc2nc3c(F)cccc3s2)sc2c1CCCC2,87.1% (active)
3,COc1ccc(/C=N/Nc2nc3ccccc3o2)cc1OC,-12.6%
4,O=C(COC(=O)CSc1ccccc1)Nc1ccc(F)cc1F,0.233%
5,Cc1ccc(N=C2SCCCN2C(=O)c2cccc(N3C(=O)CCC3=O)c2)cc1Cl,-9.4%
6,Cc1csc(NC(=O)CSc2nc(=O)n(CCCN(C)C)c3c2CCC3)n1,-272%
7,COc1ccc(NS(=O)(=O)c2ccc(F)cc2F)cn1,-5.33%
8,COc1ccc(-c2nc(SCC(=O)N3CCCC3)n[nH]2)cc1,-0.237%
9,Cc1ccc(CSCC(=O)N(C)CC(=O)Nc2cccc(F)c2)cc1,-16.3%
10,COc1ccc(C2CC(c3cccs3)=NN2C(=O)CCC(=O)O)cc1OC (stereo not given),5.58%
11,COc1cc(/C=N/O)cc(Br)c1OS(=O)(=O)c1ccc(C)cc1,-15%
12,Cc1nnc(NC(=O)CSc2nc(C3CCCCC3)nc3ccccc23)s1,-39.6%
13,O=C(Nc1ccc(S(=O)(=O)N2CCCCC2)cc1)C1CCN(C(=O)c2ccc(F)cc2)CC1,-0.325%
14,CC(NC(=O)c1ccccc1F)c1cccc2ccccc12 (stereo not given),-16.5%
15,O=C(CN1CCC(O)(c2ccccc2)CC1)Nc1ccc2c(c1)OCCO2,-15.8%
16,CN(CC(=O)NC1CCCCC1)S(=O)(=O)c1cccc2cccnc12,89.5% (active)
17,O=C(CSC1=Nc2ccccc2C2=NC(CC(=O)NCc3ccco3)C(=O)N12)NCc1ccco1 (stereo not given),6.97%
18,CSCC(NS(=O)(=O)c1ccc(C)cc1)C(=O)O (stereo not given),19.4%
19,COc1ccccc1C(CNC(=O)c1cccc(S(=O)(=O)Nc2ccc(F)cc2)c1)N(C)C (stereo not given),-11.3%
20,COc1cc(C(=O)NCC(=O)N2CC=C(c3ccccc3)CC2)cc(OC)c1OC,3.4%
21,O=C1OC[C@@H]2CCCN2C(=O)[C@H](CC(=O)N(CCO)Cc2ccccc2)C/C=C\CC[C@@H]1Cc1ccc(F)cc1,-10.6%
22,S=C(NN=C1CCN(Cc2ccccc2)CC1)NC1CCCCC1,94.2% (active)
23,Cc1nc2cc(NCc3cccs3)ccc2n1C,84% (active)

row,SMILES,inhibition
1,Cc1cc(N2CCCC2)ccc1NC(=O)COc1ccc(Cl)cc1,-0.012%
2,COc1cc(/C=N/Nc2ccc(C)cc2)cc(Br)c1O,98.4% (active)
3,Cc1ccc(-c2cc(C(=O)NC3CCN(Cc4ccccc4)CC3)c3ccccc3n2)cc1,1.58%
4,Cc1cc(C)c2c(=O)[nH]c(SCC(=O)Nc3ccc(Br)cc3)nc2n1,-7.51%
5,O=C(COC(=O)c1ncc(Cl)c(Cl)c1Cl)NNC(=O)c1ccccc1,8.83%
6,COc1ccc(-c2nc3cnccn3c2NC(C)(C)CC(C)(C)C)cc1O,99.6% (active)
7,CC(OC(=O)CCCc1c[nH]c2ccccc12)C(=O)Nc1ccc(S(N)(=O)=O)cc1 (stereo not given),81.6% (active)
8,CC(C)(C)OC(=O)CNC(=O)c1[nH]cnc1C(=O)N[C@@H](CCCCN)C(=O)OC(C)(C)C,2.52%
9,CSC(=S)N/N=C/c1c[nH]c2ccccc12,64.4%
10,CCN(CC(=O)Nc1ccccc1C(F)(F)F)C(=O)CSCc1c(C)noc1C,6.19%
11,Cc1ccccc1NC(=O)C(C)OC(=O)CCC(=O)N(CC(C)C)c1c(N)n(CC(C)C)c(=O)[nH]c1=O (stereo not given),-8.82%
12,O=C1CCC/C=C\C[C@@H](CC(=O)N(CCO)Cc2ccccc2)C(=O)NCCO1,0.845%
13,COC(=O)c1ccc(COC(=O)CNC(=O)c2cccc(OC)c2)o1,0.754%
14,COc1cc(/C=C/C(=O)Nc2ccc(OC)c(S(=O)(=O)N3CCOCC3)c2)ccc1OCC#N,-4.4%
15,CCCNC(=O)CCn1cc(-c2ccc(OC)cc2)nc1CCN,10.4%
16,COc1cccc(OCCOc2cccc(/C=N/n3cnnc3)c2)c1,-9.36%
17,CN1CCN(CCC(=O)N/N=C/C=C2\N(C)c3ccccc3C2(C)C)CC1,99% (active)
18,C/C(=N\NC(=O)c1cccc(N2CCCC2=O)c1)c1ccc(N)cc1,99.1% (active)
19,Cn1c(SCC(=O)N2CCCCC2)nc2c(c1=O)SCC2,-0.76%
20,O=c1[nH]c(SCc2ccccc2)nnc1-c1ccccc1,-6.49%
21,O=C(COC(=O)c1cccc(Cl)c1)NC(=O)NCc1ccccc1,-1.07%
22,CCOc1ccc(S(=O)(=O)Nc2ccc(OC)nc2)cc1,-0.795%
23,CC(C)Nc1nnc(SCC(=O)/C=C2\N(C)c3ccccc3C2(C)C)s1,-3.17%

row,SMILES,inhibition
1,CN(C)S(=O)(=O)c1cccc(-c2nn(-c3ccccc3)cc2/C=C2\SC(=S)N(CC(=O)O)C2=O)c1,95.8% (active)
2,COC(=O)c1ccc(SCc2ccccc2)nc1,-2.47%
3,COc1ccccc1OCCNC(=O)C(CCSC)NC(=O)COc1ccccc1 (stereo not given),0.393%
4,Cc1oc2c(C)c3oc(=O)c(CC(=O)N[C@@H](CC(C)C)C(=O)N[C@@H](Cc4ccccc4)C(=O)O)c(C)c3cc2c1C,40.1%
5,Cc1nc(-c2ccc([N+](=O)[O-])cc2)c(-c2ccccc2)o1,97.6% (active)
6,Cc1cc(NC(=O)C(C)SCC(=O)Nc2ccccc2N2CCCCC2)no1 (stereo not given),2.47%
7,CCN(CC)CCn1c2c(c(SCC(=O)Nc3ccc(C(C)C)cc3)nc1=O)CCC2,-219%
8,Cc1ccc(C(=O)NNC(=O)CSc2nnc3ccccn23)cc1,-4.37%
9,COc1ccc(C(=O)NCc2nnc(SCC(=O)Nc3cccc(OC)c3)o2)cc1,-14.1%
10,CCC(C)(C)NC(=O)C1c2ccccc2Oc2ccccc21,-6.09%
11,COc1ccc(CNC2CCCCC2)cc1,-5.38%
12,Cc1ccc(NC2(C#N)C(=O)Nc3ccccc32)cc1 (stereo not given),97.6% (active)
13,CC(=O)O[C@H]1CC[C@@]2(C)[C@@H](CC[C@@H]3[C@@H]2CC[C@]2(C)[C@@H](C(C)(C)O)C[C@@H]32)C1,-2.24%
14,O=C(CSc1nnc(Nc2ccccc2F)s1)NC1CCCC1,-1.36%
15,COc1ccc(/C=C(\C#N)C(=O)OCC(=O)N(C)C2CCS(=O)(=O)C2)cc1 (stereo not given),5.52%
16,CN(C)CC(O)COc1ccc(C(C)(C)c2ccc(OCC(O)CN(C)C)cc2)cc1 (stereo not given),-9.59%
17,CN(CC(=O)NC1CCN(Cc2ccccc2)CC1)S(=O)(=O)c1ccc(Cl)s1,-2.03%
18,COc1ccccc1C(=O)N1CCN=C1SCc1cccnc1,96.4% (active)
19,Cc1cc2c(cc1C)NC(c1ccccn1)C1=C(CC(C)(C)CC1=O)N2 (stereo not given),99.2% (active)
20,CCOC(=O)c1c(-c2ccc(C)cc2)csc1/N=C(\C)C1=C(O)c2ccccc2C1=O,1.75%
21,COc1ccc(C(c2nnnn2Cc2cccs2)N2CCN(c3ccccc3)CC2)cc1OC (stereo not given),8.5%
